Laboratory results from PubChem BioAssay (NCI).
About 79,000 compounds went through this panel and 15% of them were active in at least one assay; those are over-represented in the sample as a whole. Calls of active or inactive are those of the source. Rule as the data show it: active = growth inhibition above about 70%; inactive = the rest.

What was measured:
[1] = NCI Yeast Anticancer Drug Screen. Data for the rad50 strain (AID 155);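 also: 0% = growth of vehicle-only cultures of the same strain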; conditions: S. cerevisiae rad50 strain growth inhibition; at 50.0 µM; stronger effect = higher value
In short: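 Cells are treated with compound, grown, and their growth is then scored against vehicle-only cultures of the same repair-deficient yeast strain.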

[2] = NCI Yeast Anticancer Drug Screen. Data for the mec2-1 strain (AID 157); conditions: S. cerevisiae mec2-1 strain, at 50.0 µM, stronger effect = higher value
In short: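 Mutant yeast (mec2-1) grown with compound; growth inhibition relative to vehicle control reported.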

[3] = NCI Yeast Anticancer Drug Screen. Data for the sgs1 mgt1 strain (AID 161);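 also: 0% = growth of cultures given vehicle only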; conditions: S. cerevisiae sgs1 mgt1 strain, at 50.0 µM, stronger effect = higher value
In short: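 Percent growth inhibition was derived by comparing compound-exposed mutant yeast with vehicle-exposed cultures. The strain carries alterations in DNA damage repair.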

[4] = NCI Yeast Anticancer Drug Screen. Data for the cln2 rad14 strain (AID 165);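 also: 0% = growth equal to vehicle treated cultures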; conditions: S. cerevisiae cln2 rad14 strain, at 50.0 µM, stronger effect = higher value
In short: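 Readout is yeast growth inhibition versus vehicle-treated controls, using a strain with cln2 and rad14 alterations exposed to compound.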

[5] = NCI Yeast Anticancer Drug Screen. Data for the bub3 strain (AID 167); conditions: S. cerevisiae bub3 mutant strain, at 50.0 µM, stronger effect = higher value
In short: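 Part of a panel of yeast mutants defective in DNA damage repair or cell cycle regulation. Each strain is grown with compound, and inhibition is calculated relative to solvent-treated cultures.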

[6] = NCI Yeast Anticancer Drug Screen. Data for the mlh1 rad18 strain (AID 175); conditions: S. cerevisiae mlh1 rad18 strain growth inhibition; at 50.0 µM; stronger effect = higher value
In short: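 Genetically defined yeast (DNA repair-deficient) exposed to compounds; growth inhibition determined relative to vehicle.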

Measured: growth inhibition

Cc1cc(-c2cccc3ccccc23)c(C#N)c(=S)n1C1OC(CO)C(O)C(O)C1O (configuration not stated)
inactive: [1] 14.1% | [2] 4.4% | [3] 47.4% | [4] 9.5% | [5] 15.8% | [6] 33.6%

CCC(c1ccc2oc(C)cc2c1)C(CC)c1ccc2oc(C)cc2c1 (configuration not stated)
inactive: [1] -15.4% | [2] -4.9% | [3] -3.45% | [4] 13.2% | [5] 45% | [6] -23.2%

CC(C)CC(CC(C)C)OB(OC(CC(C)C)CC(C)C)OC(CC(C)C)CC(C)C
inactive: [1] -27.8% | [2] -15.3% | [3] -14.6% | [4] 10.9% | [5] -0.3% | [6] -7.8%

COC1CC(OC(=O)c2ccccc2)C(OC(=O)c2ccccc2)C(CBr)O1 (configuration not stated)
active: [1] 85.3% | [2] 90.2% | [3] 88.6% | [4] 91% | [5] 80.1% | [6] 89.1%

CC(=O)NC1CCC2CCCCC2C1 (configuration not stated)
inactive: [1] 15.7% | [2] -3.15% | [3] -8.75% | [4] -61% | [5] 32.1% | [6] -17.9%

CCO/C=N/c1oc(-c2ccccc2)nc1C#N
inactive: [1] 4.6% | [2] 4.95% | [3] -4.85% | [4] -38.1% | [5] -12.1% | [6] 1.1%

CCOC(=O)C(C(=O)OCC)=C1c2ccccc2Oc2ccccc21
inactive: [1] 39.1% | [2] 8% | [3] 14.7% | [4] -17.6% | [5] 33.5% | [6] 46%

CC(C)(C)CC(C)(C)NCc1ccccc1
inactive: [1] 22.9% | [2] -5.55% | [3] 2.5% | [4] 0.2% | [5] 2.5% | [6] 18.3%

COc1ccccc1C(N)c1ccccc1 (configuration not stated)
inactive: [1] -13.1% | [2] -0.75% | [3] 15.9% | [4] 5.8% | [5] -0.7% | [6] 13.6%

O=c1[nH]cc(O)c(=O)[nH]1
inactive: [1] -25.1% | [2] -41.3% | [3] -8.95% | [4] 12.7% | [5] -17.8% | [6] 6.4%

O=c1nc(NC2CC2)ccn1C1OC(CO)C(O)C1O (configuration not stated)
inactive: [1] -3.75% | [2] -4.25% | [3] -1% | [4] -0.25% | [5] 4.35% | [6] -20.9%

COc1ccc(/C=C2\N=C(c3ccccc3)N(Nc3nnc(NN4C(=O)/C(=C/c5ccc(OC)cc5)N=C4c4ccccc4)c4ccccc34)C2=O)cc1
inactive: [1] -9.4% | [2] -10.3% | [3] 1.65% | [4] 8.7% | [5] -21.4% | [6] 4.35%

Nc1cc2c(cc1Br)-c1ccc(Cl)cc1C2=O
inactive: [1] 1.2% | [2] 5% | [3] 7.3% | [4] -54.4% | [5] 0% | [6] -0.5%

CN(C)CCCCl
inactive: [1] -16.1% | [2] -3.05% | [3] 8.75% | [4] -26.8% | [5] -15.5% | [6] -17.3%

C[n+]1cc(-c2ccccc2)cc(-c2ccccc2)c1
inactive: [1] 0.85% | [2] -3.35% | [3] -1.55% | [4] -29.8% | [5] -3.45% | [6] 6.85%

CCOC(O)(NC(=O)C(C(F)(F)F)C(F)(F)F)C(F)(F)F (configuration not stated)
inactive: [1] 6.05% | [2] -18.1% | [3] -33.4% | [4] -9.45% | [5] -12.4% | [6] -26.9%

COc1ccc(C(=O)O)c2c(=O)c3ccccc3[nH]c12
inactive: [1] -28.8% | [2] -3.2% | [3] -8.55% | [4] 17.2% | [5] 3.2% | [6] 26.8%

CCCCCCCCCCCCCCCCC(NC(C)=O)(C(=O)OCC)C(=O)OCC
inactive: [1] 23.9% | [2] 1.65% | [3] 20.9% | [4] 30.2% | [5] -1.25% | [6] 23.6%

COc1nc2n[nH]nc2c(=O)n1C
inactive: [1] -5.75% | [2] -10.8% | [3] -13.1% | [4] 13.7% | [5] -5.1% | [6] -21.6%

COc1cc(/C=N/NC(=O)N/N=C/c2cc(OC)c(OC)c(OC)c2)cc(OC)c1OC
inactive: [1] -37.9% | [2] -4.8% | [3] -11.1% | [4] 10.9% | [5] 0.95% | [6] 6.4%

O=[n+]1ccn([O-])c2cc(Cl)ccc21
inactive: [1] 13.6% | [2] 13.2% | [3] 10.2% | [4] -16.2% | [5] -5.1% | [6] 9.85%

Cc1nccc2scc(S(=O)(=O)O)c12
inactive: [1] 22.6% | [2] 10.5% | [3] 12.1% | [4] -12.8% | [5] -13.7% | [6] 22.7%

CC(C)(C)C(=O)C(C(=O)c1ccccc1)C(=O)C(C)(C)C
inactive: [1] -4.65% | [2] -16.4% | [3] 19.9% | [4] 6.85% | [5] 9.8% | [6] -30.2%

C=CCCCCCCCCC(=O)N/N=C/c1ccc(NC(C)=O)cc1
inactive: [1] 10.2% | [2] 6.55% | [3] 7.1% | [4] 3% | [5] 11.8% | [6] 7.1%

CCOC(=O)C1=C(N)n2c(s/c(=C/c3ccc(N(C)C)cc3)c2=O)=C(C(=O)OCC)C1c1ccc(N(C)C)cc1 (configuration not stated)
inactive: [1] -7.3% | [2] -19.1% | [3] -9.1% | [4] -7.2% | [5] 3.4% | [6] -7.3%

COC(=O)/C(C=Nc1ccccc1)=C(/C)O
inactive: [1] 7.35% | [2] 5.1% | [3] 9% | [4] -29.2% | [5] 11.4% | [6] -1.2%

Nc1ncnc2c1ncn2-c1ccccc1Cl
inactive: [1] 4.6% | [2] 8.35% | [3] -4.95% | [4] -1.4% | [5] 0.75% | [6] 3.1%

COc1ccc(OC)c(-c2nc3ccccc3c(=O)[nH]2)c1
inactive: [1] 9.1% | [2] 10.8% | [3] 3.35% | [4] 14.2% | [5] 22.8% | [6] 0%

COc1cccc2c1C(=N)c1c(O)c3c(c(O)c1C2=O)C[C@@](O)(C(C)=O)C[C@@H]3OC1CC(N)C(O)C(C)O1 (some centres not stated)
inactive: [1] 42.5% | [2] -26.1% | [3] -11.7% | [4] 34.2% | [5] -4.35% | [6] 13.9%

CSC1C(=O)Nc2ccccc21 (configuration not stated)
inactive: [1] -8.5% | [2] -17.6% | [3] 4.1% | [4] -13.1% | [5] -34.5% | [6] -3%

CCCCCCCCCC[CH2][Sn]([CH2]CCCCCCCCCC)([CH2]CCCCCCCCCC)[CH2]CCCCCCCCCC
inactive: [1] 5.8% | [2] 7.8% | [3] -3.4% | [4] -16.3% | [5] -1.25% | [6] 23.7%

O=C(O)C1OCOC2C(CO)OCOC12 (configuration not stated)
inactive: [1] 11.8% | [2] -5.35% | [3] 17% | [4] -29.9% | [5] -3.6% | [6] 11.1%

N/N=C1\C(=O)N(Cc2ccccc2)C(=O)C1C(=O)NCc1ccccc1 (configuration not stated)
inactive: [1] 7.5% | [2] 13.8% | [3] 3.4% | [4] -36.8% | [5] 19.4% | [6] 3.5%

Cn1cnc(N)c(N=O)c1=O
inactive: [1] -0.1% | [2] 8.65% | [3] 10.1% | [4] 18.7% | [5] -9.75% | [6] 6%

CC(=O)NC1=C(Sc2ccc(Cl)cc2)C(=O)c2ccccc2C1=O
inactive: [1] 56.2% | [2] 15.8% | [3] 18.3% | [4] -56.4% | [5] 19.9% | [6] 33.2%

CCOC(=O)c1ccc(-c2cccs2)[nH]1
inactive: [1] -35.3% | [2] -1.25% | [3] 3.95% | [4] -1.25% | [5] 27% | [6] -11.9%

CCCCCC(CSCC)C(=O)/C=C/c1ccccc1 (configuration not stated)
inactive: [1] 8.3% | [2] 1.4% | [3] -7% | [4] -1.55% | [5] 18.6% | [6] 5.6%

O=C(/C=C/c1ccco1)c1ccc(O)c(C(=O)O)c1
inactive: [1] -7.8% | [2] -1.25% | [3] -1% | [4] -39.5% | [5] -26.6% | [6] -2.9%

CSC(SC)[P+](c1ccccc1)(c1ccccc1)c1ccccc1
active: [1] 94.1% | [2] 93.9% | [3] 90.7% | [4] 93.5% | [5] 91.2% | [6] 93.5%

Cc1cccc(/C=N/NC(=S)NCCc2ccccn2)n1
inactive: [1] -17.4% | [2] -33.8% | [3] 14.2% | [4] 0.8% | [5] 9.55% | [6] -2.85%

COc1ccc(C(CC(=O)O)c2ccc(OC)c(OC)c2)c(OC)c1 (configuration not stated)
inactive: [1] 3.4% | [2] -1.25% | [3] -6.65% | [4] -59.9% | [5] -1.6% | [6] 5.15%

CN(C)S(=O)(=O)C(c1ccccc1)C(c1ccccc1)S(=O)(=O)N(C)C (configuration not stated)
inactive: [1] 47% | [2] -4.4% | [3] 27.1% | [4] 2% | [5] -4.75% | [6] 1.5%
